ELG1 genotoxic: qHTS screen for small molecules that induce genotoxicity in human embryonic kidney (HEK293T) cells expressing luciferase-tagged ELG1. HEK293T ELG1-luciferase reporter, luminescence, 16 h. Potency, µM (series often up to 46 µM), without a hit: at the top dose activity change, positive = activation, actives largely listed as activators. 330,000 tested, 1.3% active. AID 504466, 2011; also: % of control where 0% means no effect; nearly all actives have a fitted effect of over 60% in size
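16 hr compound incubation (37 °C, 5% CO2) of HEK293T cells carrying luciferase-tagged ELG1; luciferase then measured by ONE-Glo luminescence after 30 min at RT.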
FLuc counter: qHTS profiling assay for firefly luciferase inhibitor/activator using purifed enzyme and Km concentrations of substrates (counterscreen for miR-21 project); purified FLuc, Km substrates, luminescence inhibition; Luciferin 4-monooxygenase (Photinus pyralis), P08659; 360,000 tested, 6.9% active; Potency, µM (titrated, usually from 57.5 µM), inactives show top-dose activity change, negative = inhibition, actives largely listed as inhibitors;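 also: plate controls were vehicle for no effect and reference inhibitor for full effect; nearly all actives have a fitted effect of over 55% in size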
Target sequence (P08659 whole entry, looked up): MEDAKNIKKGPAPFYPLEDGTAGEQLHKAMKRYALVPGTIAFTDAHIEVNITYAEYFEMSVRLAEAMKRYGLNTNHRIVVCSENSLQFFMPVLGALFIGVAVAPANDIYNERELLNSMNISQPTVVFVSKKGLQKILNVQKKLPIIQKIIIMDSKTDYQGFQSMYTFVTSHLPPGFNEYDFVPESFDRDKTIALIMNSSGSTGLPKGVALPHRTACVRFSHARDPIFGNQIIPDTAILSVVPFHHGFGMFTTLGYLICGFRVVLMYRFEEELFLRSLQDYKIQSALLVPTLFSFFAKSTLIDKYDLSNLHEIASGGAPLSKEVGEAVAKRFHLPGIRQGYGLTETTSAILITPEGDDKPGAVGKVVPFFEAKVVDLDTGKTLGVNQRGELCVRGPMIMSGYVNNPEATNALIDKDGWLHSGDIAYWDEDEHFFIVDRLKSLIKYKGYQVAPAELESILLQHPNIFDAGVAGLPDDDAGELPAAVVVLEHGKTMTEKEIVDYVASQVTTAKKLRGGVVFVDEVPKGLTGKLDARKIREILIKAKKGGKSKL
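Biochemical qHTS of compounds, final roughly 60 µM downward over six points, against 10 nM purified firefly luciferase using Km concentrations of substrates (10 uM D-luciferin, 10 uM ATP) in Tris acetate pH 7.5 buffer; luminescence output.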
Rab9 promoter act: qHTS Assay for Rab9 Promoter Activators. Huh7 Rab9 promoter-luciferase reporter, luminescence, 24 h. Potency, µM (top dose mostly 9.22 µM), for inactives: top-dose activation, negative = inhibition, most hits filed as activators. 320,000 tested, 2.8% active. AID 485297, 2010; also: % of control where 0% means no effect; nearly all actives have a fitted effect of over 60% in size
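Stable Rab9-luc Huh7, 1500 cells/well, 2 h settle; cmpd in DMSO, 24 h, 37 °C/5% CO2; luciferase reagent 10 min RT; luminescence.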
Luc counter: Counterscreen for Luciferase (Kinase-Glo TM) Inhibition; Luciferin 4-monooxygenase (Photuris pensylvanica), Q27757; Kinase-Glo luciferase, ATP luminescence, 8 min; Potency, µM (series often up to 38.3 µM), without a hit: at the top dose activity change, negative = inhibition, actives largely listed as inhibitors; 200,000 tested, 0.28% active; also: % is scaled to controls: 0 for no effect and ±100 for the full control effect; nearly all actives have a fitted effect of over 60% in size
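Luminescence was the read-out, taken after 8-minute incubation at ambient temperature. Luciferase turned over luciferin with 10 uM ATP in imidazole pH 7.2 buffer containing KCl, MgCl2, Tween 20 and BSA.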
NPC1 promoter act: qHTS Assay for NPC1 Promoter Activators | 320,000 tested, 2.4% active | AID 485313, 2010 | Potency, µM (series often up to 9.22 µM), for the others: at the highest dose activation, most hits filed as activators | Huh7 NPC1 promoter luciferase reporter, 24 h; also: % of control where 0% means no effect; nearly all actives have a fitted effect of over 60% in size
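Luminescence read-out of NPC1 promoter-driven luciferase in stably transfected Huh7 cells; compounds delivered in DMSO and left 24 h at 37C, 5% CO2, qHTS titration format.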
SMN2 splice enh: qHTS Assay for Enhancers of SMN2 Splice Variant Expression | HEK293 SMN2-luciferase splicing reporter, luminescence, 30-36 h | Potency, µM (doses to about 46.1 µM), inactives show top-dose activity change, positive = activation, most hits filed as activators | 210,000 tested, 2.8% active | AID 1458, 2008; also: % of control where 0% means no effect; nearly all actives have a fitted effect of over 55% in size
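HEK293 cells carry an SMN2 […]–luciferase reporter in which exon 7 inclusion puts luciferase in frame. Cells were plated 10-12 h before compound addition, then incubated 30-36 h at 37C. ONE-Glo luminescence was read; sodium butyrate at 4.5 mM final served as control.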
Starred values were filed as active, the others as inactive; ? = inconclusive; / = no result shown; ! = a repeat was not active. This is a sample that favours compounds with a hit; in the whole collection about 7.4% have one here. Calls follow the shape of the dose curve; as a rule, active = well fitted curve in the direction sought with a large enough effect; inconclusive = small, poorly fitted or top-dose-only effect, or another doubt; inactive = no such curve, though single readings can be large; an effect the other way counts as inactive or inconclusive. Potency is read from the fitted curve at half-maximal effect.

SMILES	ELG1 genotoxic	FLuc counter	Rab9 promoter act	Luc counter	NPC1 promoter act	SMN2 splice enh
CC1CCC/C(=C\Nc2ccccc2C(=O)O)C1=O (stereo not drawn)	12.2%	23.9µM*	0.1%	-3.9%	19.5%	13.5%
O=C(COCc1cc(-c2ccc3c(c2)OCO3)on1)N1CCCCC1	?	19µM*	?	/	?	/
O=C(O)c1ccc(Nc2nc3c(s2)CCCC3)cc1	?	0.301µM*	0.0398µM*	-4.1%	-27.8%	0.631µM*
Nc1nc(-c2ccc3c(c2)CCCC3)cs1	?	2.13µM*	2.82µM*	-17.0%	2.24µM*	11.2µM*
Cc1noc(C)c1NC(=O)Nc1ccc2c(c1)C(=O)N([C@H](C)CO)C[C@H](C)[C@@H](CN(C)C(=O)NC1CCCCC1)O2	-2.6%	/	/	/	/	/
Cc1c(C(=O)N2CCN(C3CCS(=O)(=O)C3)CC2)oc2c(F)cccc12 (stereo not drawn)	0.8%	-0.5%	1.3%	/	-0.7%	/
COc1ccc(/C=C/c2nnc(NC(=O)CSc3ccc(C)cc3)s2)cc1	6.6%	?	29.8%	/	?	/
CN(C)S(=O)(=O)c1cccc(NC(=O)COC(=O)c2cc3ccccc3oc2=O)c1	9.2µM*	13.5µM*	3.16µM*	/	3.55µM*	/
Cc1csc2nc(-c3cccc(NC(=O)c4ccccc4Cl)c3)cn12	/	12µM*	/	/	/	/
Cc1ccc2nc(NC(=O)c3cccs3)sc2c1	0.259µM*	0.477µM*	?	-20.6%	0.501µM*	2.51µM*
O=C(c1cc2ccccc2oc1=O)N(Cc1ccc(F)cc1)C1CCS(=O)(=O)C1 (stereo not drawn)	?	19µM*	3.16µM*	/	?	/
COc1ccc(NC(=O)CSc2nc(O)c(C/C=C/c3ccccc3)c(=O)[nH]2)cc1	/	5.36µM*	/	/	/	-2.9%
CN(C)S(=O)(=O)Nc1ccc2c(c1)Cc1ccccc1-2	?	26.9µM*	24.4%	0.4%	15.8%	?
O=C(CSc1ccccc1[N+](=O)[O-])NC1CCS(=O)(=O)C1 (stereo not drawn)	0.2%	3.9%	15.8%	0.1%	4.6%	11.5%
COC(=O)c1c(NC(=O)Cc2cccs2)sc2c1CCC(C)C2 (stereo not drawn)	9.2%	16.9µM*	?	5.0%	21.0%	-1.0%
COc1cc(/C=N/NC(=O)c2cccs2)ccc1O	20.6µM*	10.7µM*	?	/	29.2%	/
COc1ccc(NC(=O)CN(C)C(=O)c2ccc3c(c2)S(=O)(=O)N=C2CCCCCN23)cc1	0.8%	0.0%	0.2%	/	-1.8%	/
O=C(CC1CC2CCC1C2)Nc1nc(-c2ccccn2)cs1 (stereo not drawn)	-4.7%	23.9µM*	3.98µM*	-2.4%	28.1%	16.9%
Cc1cccc(N2CCN(S(=O)(=O)c3ccc(-c4cc(C(F)(F)F)on4)s3)CC2)c1C	/	-5.8%	/	/	/	/
CSc1ccc(CN(C)C(=O)c2cc3ccccc3o2)cc1	7.6%	16.9µM*	-0.9%	/	21.6%	/
CCCCCCN1CC(=O)N2Cc3[nH]c4ccccc4c3C[C@H]2C1=O	-4.1%	4.1%	-7.4%	/	-12.3%	/
Cc1nc(Cl)sc1C(=O)Nc1ccc(C(F)(F)F)cc1	0.0%	-19.2%	1.1%	/	1.7%	/
Clc1ccc(-c2nnc(-c3ccco3)o2)cc1	?	12µM*	2.82µM*	-11.9%	3.55µM*	?
CC(C)NS(=O)(=O)c1ccc2nc(NC(=O)c3cncc(Br)c3)sc2c1	/	19µM*	/	/	/	/
C/C(=N\Nc1ccccc1[N+](=O)[O-])c1ccccc1O	20.6µM*	5.36µM*	-0.5%	/	8.4%	/
SMILES	ELG1 genotoxic	FLuc counter	Rab9 promoter act	Luc counter	NPC1 promoter act	SMN2 splice enh
COc1ccccc1OC(=O)c1ccc(S(=O)(=O)N(C)C)cc1	-4.2%	-18.6%	-1.8%	-4.1%	-0.7%	2.8%
Cc1ccc(-c2nc3ccccc3[nH]2)cc1NC(=O)c1ccc2c(c1)OCO2	-2.1%	10.7µM*	3.4%	-0.9%	?	2.5%
O=C(COC(=O)c1cccc(S(=O)(=O)NCc2ccccc2)c1)c1ccc2c(c1)OCCO2	-4.4%	1.35µM*	-3.1%	3.0%	-1.9%	-15.0%
O=C(Nc1ccccc1)Nc1ccc(Oc2cccnc2)nc1	5.5%	13.5µM*	24.9%	/	27.1%	/
CCn1nc(C(=O)OCC(=O)c2ccc(F)cc2)c2ccccc2c1=O	-4.7%	-19.8%	-1.8%	-1.2%	-1.4%	-7.1%
COc1ccc(-c2cc(C(=O)NCc3cccnc3)no2)cc1OC	9.0%	-13.4%	0.2%	-8.2%	-0.7%	7.7%
Cc1nc(NC(=O)CSc2ccc(-c3nc4ccccc4[nH]3)cn2)sc1C	?	-12.9%	?	-5.1%	?	17.4%
COc1cc(SC)ccc1C(=O)OCC(=O)NC1CCCC1	?	23.9µM*	?	-0.5%	1.1%	-3.6%
CC1CCN(C(=O)CSc2nnc(-c3cccs3)o2)CC1	20.0%	-14.0%	21.1%	/	13.3%	/
Cc1cc(C(F)(F)F)nc(-n2cc(-c3cccc(N)c3)nn2)n1	2.2%	1.1%	9.3%	/	8.1%	/
Cn1nnc(-c2ccc(OCc3ccccc3F)cc2)n1	9.2µM*	1.9µM*	1µM*	-23.7%	0.631µM*	8.91µM*
Cc1ccc2c(c1)sc1nc(=O)n(-c3cccc(Cl)c3)c(=O)n12	?	5.8%	1.58µM*	4.7%	1.58µM*	11.2µM*!
COc1ccc(/C=C(\C#N)c2nc3ccccc3n2C)c(OC)c1	/	23.9µM*	/	/	/	24.4%
CCS(=O)(=O)c1ccc2oc(Nc3cc(C)cc(C)c3)nc2c1	-0.6%	-5.8%	-1.6%	-0.1%	0.5%	-34.3%
COc1ccccc1NS(=O)(=O)c1cccc(C(=O)N/N=C/c2ccc3c(c2)OCCO3)c1	3.5%	10.7µM*	1.5%	0.3%	-1.4%	22.7%
CC(C)(C)C(=O)O/N=C(\N)c1ccc(Br)cc1	0.4%	21.3µM*	-5.5%	/	1.2%	/
CCOC(=O)C1CCN(C(=O)c2ccc(C)o2)CC1	2.8%	/	/	/	/	/
CC1(C)CC(=O)C2=C(C1)N(c1cccc(Cl)c1)C(=O)NC2(C(F)(F)F)C(F)(F)F	1.7%	3.0%	2.1%	-5.5%	-2.9%	-3.6%
CC(=O)N=C1SC2CS(=O)(=O)CC2N1c1ccc(-c2nc3ccc(C)cc3s2)cc1 (stereo not drawn)	?	9.53µM*	0.891µM*	2.6%	2.82µM*	17.8µM*
Cc1ccc(-c2noc(CN(C3CCCCC3)S(=O)(=O)c3ccc(Cl)cc3)n2)cc1	/	-2.2%	/	/	/	8.8%
